In PubChem BioAssay AID1531 (NMMLSC, 2009):
About 3,300 (1.1%) of roughly 290,000 compounds were called active. Only a selection was taken, and actives are over-represented in it overall. Unmarked numbers belong to inactive results. Rule as the data show it: active = binding response below about 67% or above about 130%; inconclusive = no clear call, values can overlap the other calls; inactive = in between.

The molecules below were run against Mitogen-activated protein kinase kinase kinase 2 (Homo sapiens) (UniProt Q9Y2U5) (assay: modulators of MEK5 binding to wildtype MEKK2, primary screen, biochemical, multiplex bead flow cytometry, Alexa488-MEK5 (AID 1531)). Conditions: Alexa488-MEK5 binding to MEKK2 WT, at 10 µM, actives lie on both sides.

Row | SMILES | binding response (% of control)
1 | COCCNc1cc(-c2ccccc2)nc2cc(-c3cccc(F)c3)nn12 | 118%
2 | COC(=O)c1ccc(Nc2ncnc3sccc23)cc1 | 102%
3 | Cc1ccc(C23CC4CC(CC(C(=O)NCC(=O)O)(C4)C2)C3)cc1 | 105%
4 | O=C(NCCCN1CCCCCC1)c1ccc(N2CCCC2=O)cc1 | 193% (active)
5 | FC(F)(F)c1cccc(Nc2ncnc3ccccc23)c1 | 103%
6 | CCOc1ccccc1-c1cc(C(=O)N/N=C(\C)c2cccnc2)c2ccccc2n1 | 92%
7 | Cc1ccc(NC(=S)N(CCCN2CCC(C)CC2)Cc2ccco2)cc1 | 107%
8 | Cc1c(C)c(C)c(S(=O)(=O)N2CCC3(CC2)OCCO3)c(C)c1C | 108%
9 | COc1ccccc1N1CCN(CCCCOc2ccc(F)cc2)CC1 | 135% (active)
10 | O=C(c1ccco1)N1CCN(C(=S)Nc2cc(F)cc(F)c2)CC1 | 102%
11 | Cc1ccc(NC(=S)N(CCN2CCCCC2)Cc2ccco2)cc1C | 97%
12 | CCOc1cc(/C=C/c2nc3ccccc3c(=O)[nH]2)cc(Br)c1OC | 98%
13 | Cc1cccc(NC(=O)c2cc([N+](=O)[O-])ccc2N2CCN(C)CC2)c1 | 101%
14 | O=C(c1ccc(F)cc1)n1c(=S)nc2ccccn21 | 80%
15 | Cc1cccc(NC(=O)Nc2cccc(Oc3c(F)c(F)c(F)c(F)c3F)c2)c1 | 235% (active)
16 | O=C(Nc1nnc(C2CC2)s1)c1cc(Cl)sc1Cl | 102%
17 | COc1ccc(Cn2c(=S)[nH]c3cc(C(=O)NCCCN4CCOCC4)ccc3c2=O)cc1 | 115%
18 | CN1C(=O)C2(OCCCO2)c2cc(Cl)ccc21 | 109%
19 | CC(C)(C)Oc1ccccc1Nc1nc(NCCO)nc(N2CCCC2)n1 | 103%
20 | CC(C)CNS(=O)(=O)c1ccc(C(=O)Nc2ccc3c(c2)OCO3)cc1 | 103%
21 | CCN1C(=NCc2ccc(OC)cc2)N[C@@H](CCc2ccccc2)[C@H](C(=O)NCc2ccc(OC)cc2)[C@H]1C | 139% (active)
22 | COc1ccc(SC[C@H](Cc2ccccc2)N2CCN(CCc3ccccc3)CCC2=O)cc1 | 158% (active)
23 | O=C(NC1CCN(Cc2ccccc2)CC1)c1cc(Br)c(Br)[nH]1 | 140% (active)
24 | O=C(Cn1cnc([N+](=O)[O-])n1)NCCc1ccccc1 | 100%
25 | CCOc1ccc(NC(=O)NNC(=O)c2ccc(Cl)cc2Cl)cc1 | 96%

Row | SMILES | binding response (% of control)
26 | Cc1ccc(S(=O)(=O)N(C)C)cc1NC(=O)/C=C/c1cccs1 | 107%
27 | COc1ccc(CNC(=O)c2ccc(Br)s2)cc1OC | 96%
28 | Cc1c(NC(=O)Nc2cccc([N+](=O)[O-])c2)c(=O)n(-c2ccccc2)n1C | 103%
29 | Cc1ccccc1C1CC(c2cccs2)=NN1S(C)(=O)=O (centres undefined) | 16% (active)
30 | Cc1ccc2nc(N(CCN(C)C)C(=O)C3=COCCO3)sc2c1 | 113%
31 | CN1CCN(c2ccccc2NC(=O)COc2ccc(C3CCCCC3)cc2)CC1 | 145% (active)
32 | C=CCNc1nc(N)c([N+](=O)[O-])c(NC2CCCCC2)n1 | 100%
33 | Cc1cccc(OCC(=O)NCCCNC(=O)c2ccccn2)c1 | 98%
34 | O=C(/C=C/c1ccccc1Cl)Nc1ccc(S(=O)(=O)Nc2ncccn2)cc1 | 92%
35 | CN(C)CCCNC(=S)N1CCC(c2nc3ccccc3[nH]2)CC1 | 116%
36 | CCOC(=O)Cc1csc(NC(=O)CSc2nc(C)cc(=O)[nH]2)n1 | 61% [inhibitor] (active)
37 | S=C(NCCCc1ccccc1)Nc1ccc(Br)cc1 | 100%
38 | Fc1ccccc1COc1cccc2cccnc12 | 110%
39 | Cc1ccccc1Cn1c(=O)[nH]c2ccccc21 | 48%
40 | Cn1ccc(=Nc2ccc(NC(=O)c3ccc(N=c4ccn(C)c5ccc([N+](=O)[O-])cc45)cc3)cc2)cc1 | 146% (active)
41 | CN(Cc1ccccc1)C(=O)C(=O)c1cn(CC(=O)N2CCCC2)c2ccccc12 | 106%
42 | O=C(NCCc1c[nH]c2ccccc12)C1CCN(Cc2ccc(Br)cc2)CC1 | 125%
43 | Cc1cc(S(=O)(=O)c2cc3ccc(O)c(C)c3oc2=O)ccc1F | 102%
44 | CC1(C)CC[C@]2(C(=O)O)CC[C@]3(C)C(=CCC4[C@@]5(C)CC[C@H](O)C(C)(C)C5[C@H](O)C[C@]43C)[C@@H]2C1 (some centres undefined) | 100%
45 | S=C(Nc1cccnc1)Nc1ccccn1 | 99%
46 | CC(C)(C)NCC(O)COc1cccc2[nH]c(=O)[nH]c12 (centres undefined) | 113%
47 | Cc1ccc(-n2ncc3c2CC(C)(C)CC3NC(=O)Cc2c(C)noc2C)cc1 (centres undefined) | 100%
48 | Cc1cccc(C(=O)N2CCN(S(=O)(=O)N3CCCCC3)CC2)c1 | 108%
49 | CCOc1ccccc1C1CC(c2cccc(NS(C)(=O)=O)c2)=NN1C(=O)c1ccccc1 (centres undefined) | 100%
